# Test results as given in PubChem BioAssay AID2314 (National Center for Advancing Translational Sciences (NCATS), 2010).
# Screen size: about 300,000 compounds; about 37,000 (12%) were called active. Rule as the data show it: active = max response mostly above about 13% (no sharp cut-off); inactive = mostly below about 14%. Shown is part of a subset that was picked to be rich in actives.
# Assay: Cycloheximide Counterscreen for Small Molecule Inhibitors of Shiga Toxin; also: read at 38.3 µM for the half of the compounds with a filed dose; 0% is about no effect
# Conditions: cell reporter, cycloheximide protein synthesis inhibition counterscreen; hits give high values
row,SMILES,max response
1,O=[N+]([O-])c1cc([N+](=O)[O-])c(Oc2cc(F)cc(F)c2F)cc1NN1CCCCC1,0.495% (inactive)
2,Cc1csc(NC(=O)CSc2ccc(-c3ccc(F)cc3)nn2)n1,-6.44% (inactive)
3,CCc1nnc(NC(=O)c2nc3nccc(C)n3n2)s1,-2.71% (inactive)
4,CN(C)S(=O)(=O)c1cccc(NC(=S)NCc2ccc3c(c2)OCO3)c1,0.966% (inactive)
5,CC(C)Cc1nnc(NC(=O)CCc2ccccc2)s1,-1.48% (inactive)
6,CC1CCCC(C)N1C(=O)CSc1nnnn1C1CCCC1 (stereo not given),25.7% (active)
7,Cc1ccc(Oc2nc(-c3ccccn3)nc3ccccc23)cc1,25% (active)
8,CCOC(=O)C1=C(O)CSC1=Nc1cccc(Cl)c1,-2.53% (inactive)
9,O=C(Cn1nc(C(F)(F)F)c2c1CCC2)NCc1ccc(F)cc1,0.318% (inactive)
10,COC(=O)C(NC(C)=O)(Nc1nc2c(s1)CCCC2)C(F)(F)F (stereo not given),-2.42% (inactive)
11,NC(=O)c1c(NC(=O)c2ccccc2)sc2c1CCCC2,31.6% (active)
12,CCN(CC)c1ccc(NC(=O)CN2CCN(c3ccccn3)CC2)cc1,-3.57% (inactive)
13,CC(=O)c1ccc(NC(=O)c2sc3nc4n(c(=O)c3c2C)CCCCC4)cc1,47.8% (active)
14,COc1ccc(-c2ccnc(SCC(=O)N3CCOCC3)n2)cc1,2.08% (inactive)
15,Cc1ccc(-c2nn(-c3ccccc3)cc2/C=C/C(=O)Nc2cccc(S(N)(=O)=O)c2)cc1,6.92% (inactive)
16,Cc1ccc(CN2CCCOCCS2(=O)=O)cc1,0.911% (inactive)
17,COc1cc(NC(=O)Nc2ccc(C)cc2)cc([N+](=O)[O-])c1,24% (inactive)
18,CC(=O)N1c2ccc(S(=O)(=O)N3CCC(C(=O)NC4CCCCC4C)CC3)cc2CC1C (stereo not given),4.46% (inactive)
19,O=C(COC(=O)/C=C/c1nc2ccccc2s1)Nc1ccccc1Oc1ccccc1,-1.69% (inactive)
20,Cc1ccc(OCC(=O)Nc2ccc(S(=O)(=O)Nc3ccccn3)cc2)cc1,1.04% (inactive)
21,O=C(CSc1nccc(=O)[nH]1)Nc1ccc(N2CCOCC2)c(Cl)c1,-2.31% (inactive)
22,Cc1ccc2nc(-c3ccc(SCC(=O)Nc4cc(C)on4)nc3)[nH]c2c1,40.1% (active)
23,S=c1[nH]nc(-c2cccnc2)n1/N=C/C(Cl)=C\c1ccccc1,-2.93% (inactive)
24,CC(=O)Nc1cccc(NC(=O)c2c(-c3ccccc3)noc2C)c1,-1.94% (inactive)

row,SMILES,max response
1,Cn1nnc(NC(=S)NC(=O)c2ccccc2)n1,10.8% (inactive)
2,Cc1nc(CNS(=O)(=O)c2cccnc2)cs1,-2.9% (inactive)
3,O=C(Nc1cccc(Cl)c1N1CCOCC1)c1cccnc1,6.59% (inactive)
4,CC(C)(C)c1ccc(CN2C(=O)c3ccccc3S2(=O)=O)cc1,17.5% (active)
5,Cc1ccc(S(=O)(=O)NCC(=O)N(CC(=O)NCC2CCCO2)c2cccc(F)c2)cc1 (stereo not given),1.36% (inactive)
6,COC(=O)c1ccc(C2C3=C(Nc4nnnn42)c2ccccc2OC3)cc1 (stereo not given),17.4% (active)
7,COc1ccc(/C=C/c2nnc(NC(=O)C(C)C)s2)cc1,13.9% (active)
8,O=C(c1ccco1)N1CCN(c2cccc(Cl)c2)CC1,23.2% (active)
9,CN(CC1CCCO1)S(=O)(=O)c1ccc(C(=O)Nc2ccc(F)cc2)cc1 (stereo not given),3.84% (inactive)
10,Cc1cccc(-n2c(SCC(=O)Nc3cccc(S(=O)(=O)NC4=NCCCCC4)c3)nc3ccccc3c2=O)c1C,-4.44% (inactive)
11,COc1ccc(CN(C)C(=O)Cc2c[nH]c3ccccc23)c(OC)c1OC,-1.59% (inactive)
12,Cc1ccnc(NS(=O)(=O)c2ccc(NC(=O)c3oc4ccc(F)cc4c3C)cc2)n1,-2.51% (inactive)
13,COc1ccc(-c2csc(NC(=O)COC(=O)Cc3ccc(Cl)cc3Cl)n2)cc1,45.1% (active)
14,CC(=O)N1CCN(c2ccccc2NC(=S)NC(=O)c2cc3ccccc3o2)CC1,-8.35% (inactive)
15,CCc1cc(C(=O)c2ccc(OC)cc2)c(NC(=O)CN2CCN(C)CC2)s1,-1.85% (inactive)
16,CCn1cc(C(=O)N2CC=C(c3ccccc3)CC2)c(=O)c2ccc(C)nc21,7.37% (inactive)
17,Cc1cc(/C=C2/NC(=O)NC2=O)c(C)n1-c1cccnc1,7.98% (inactive)
18,O=C1c2ccccc2C(=O)N1CCC(c1ccccc1)c1ccco1 (stereo not given),24.4% (active)
19,CCCCOc1ccc(N(CC(=O)NCC2CCCO2)C(=O)CCC(=O)Nc2cc(C)ccn2)cc1 (stereo not given),-1.91% (inactive)
20,O=C(Cn1cnc([N+](=O)[O-])n1)NCCc1ccccc1,6.14% (inactive)
21,COc1cccc(N(CC(=O)Nc2cccc(N(C)S(C)(=O)=O)c2)S(C)(=O)=O)c1,-2.16% (inactive)
22,COc1cc(C(=O)NCCOC(=O)c2cccc(N(C)C)c2)cc(OC)c1OC,-1.25% (inactive)
23,Cc1ccc(Nc2c(F)c(F)c(F)c(F)c2C(=O)O)c(C)c1,-3.03% (inactive)
24,O=C(NCCc1ccccc1)c1ccc2c(c1)N(Cc1ccccc1)CCS2,38.6% (active)

row,SMILES,max response
1,Cc1cc(C)cc(OCC(=O)NNC(=O)CCN2C(=O)c3ccccc3C2=O)c1,-0.614% (inactive)
2,Cc1ccc(SCC(=O)Nc2ncc(C)s2)cc1,25% (active)
3,O=C1/C(=C\c2cccnc2)CN(Cc2ccccc2)C/C1=C\c1cccnc1,7.45% (inactive)
4,CS(=O)(=O)Nc1cccc(C2=NN(S(=O)(=O)c3ccccc3)C(c3cccs3)C2)c1 (stereo not given),-3.68% (inactive)
5,O=C(Nc1nc(-c2cccnc2)cs1)c1ccccc1F,45.8% (active)
6,Cc1cc(-c2ccc(/C=N/n3cnnc3)o2)c([N+](=O)[O-])cc1C,12.6% (inactive)
7,C=C(C)c1cccc(C(C)(C)NC(=O)NC2CCCC2)c1,-2.37% (inactive)
8,O=C(Cc1cccs1)Nc1ccc([N+](=O)[O-])cc1,-1.6% (inactive)
9,NC(=O)c1ccc(Nc2ccc3c(c2)CCC3)c([N+](=O)[O-])c1,-2.88% (inactive)
10,Cc1ccc(C)c(NC(=O)c2cc(-c3cc(C)cc(C)c3O)n[nH]2)c1,5.99% (inactive)
11,CCN(CC)C(=O)CCC(=O)Nc1ccc(C(=O)OC)cc1,0.562% (inactive)
12,C=CCN1CN(S(=O)(=O)c2ccc(OC)cc2)c2nc3ccccc3nc21,15.9% (inactive)
13,O=S(=O)(c1ccccc1)N(Cc1cccc(F)c1)c1ccccc1,-0.496% (inactive)
14,COc1ccc(N(CC(=O)NCc2ccc(F)cc2)C(=O)CCC(=O)Nc2nccs2)cc1,2.82% (inactive)
15,Cc1ccccc1OCC(=O)NCC(=O)OCC(=O)c1ccc2ccccc2c1,1.31% (inactive)
16,CCOCCCNc1nc(-c2ccccc2)nc2ccccc12,7.13% (inactive)
17,CC(=O)Nc1ccc(Oc2ccc3c(c2)C(=O)NC3=O)cc1,-1.54% (inactive)
18,CCCCNC(=O)CSc1nnc(-c2ccco2)n1C,1.17% (inactive)
19,COc1ccc2c3c(c(=O)oc2c1)C1O[C@](CCCCN2C(=O)c4ccccc4C2=O)(Cc2c1ccc1ccccc21)O3,-1.56% (inactive)
20,COCCNC(=O)COc1ccc(C)c(C)c1,9.18% (inactive)
21,COc1ccc(NC(=O)COC(=O)c2ccc(NS(=O)(=O)/C=C/c3ccccc3)cc2)cc1,0.764% (inactive)
22,COc1cc(CCC(=O)OCC(=O)Nc2cccc(S(N)(=O)=O)c2)cc(OC)c1OC,-3.66% (inactive)
23,Cc1ccccc1NC(=O)CCOc1ccccc1,32.8% (active)
24,O=C(O)Cc1ccc(NC(=O)Nc2cccc3ccccc23)cc1,0.207% (inactive)

row,SMILES,max response
1,Cc1nn(C)cc1C(=O)NNC(=S)Nc1ccc(Cl)cc1,-3.2% (inactive)
2,CCn1c(SCCC(C)C)nnc1-c1c[nH]c2ccccc12,-5.75% (inactive)
3,c1ccc2c(-c3nn4nnnc4c4ccccc34)cccc2c1,8.28% (inactive)
4,CN(C(=O)C1CCN(c2ncnc3c2nc2n3CCCCC2)CC1)C1CCCCC1,-1.8% (inactive)
5,Cc1ccc(S(=O)(=O)N(Cc2ccc(Cl)cc2)c2ccccc2C(=O)NCc2cccnc2)cc1,7.18% (inactive)
6,Cc1c(C(=O)N/N=C/c2ccccc2)[nH]c2c([N+](=O)[O-])cccc12,1.12% (inactive)
7,CC(=O)Nc1ccc(N2C(=O)C3C4C=CC(CC4)C3C2=O)cc1 (stereo not given),3.43% (inactive)
8,COc1ccc(C(=O)Nc2nc(-c3ccc(S(=O)(=O)N4CCOCC4)cc3)cs2)cc1,0.36% (inactive)
9,O=C(NCCN1CCCC(O)C1)c1cc(COc2c(F)cccc2F)on1 (stereo not given),9.93% (inactive)
10,O=C(CN1CCc2cc3c(cc2C1)OCCCO3)Nc1ccccc1,5.97% (inactive)
11,CCOCN(C(=O)Cn1c(C(C)O)nc2ccccc21)c1c(C)cccc1CC (stereo not given),-4.33% (inactive)
12,CCOC(=O)c1ccc(NC(=O)c2nc[nH]c2C(=O)NCc2ccccc2)cc1,-1.19% (inactive)
13,Cc1nc2c(c(=O)n1Cc1ccco1)c1nc3ccccc3nc1n2Cc1ccccc1,-2.66% (inactive)
14,CCOCCCNC(=O)c1c[nH]c2cc(C)ccc2c1=O,15.4% (active)
15,COc1cc(N2C(=O)CSC2=S)cc(OC)c1OC,-3.84% (inactive)
16,CCN1CCN(c2nc(Nc3cc(OC)ccc3OC)nc(Nc3cc(OC)ccc3OC)n2)CC1,-2.31% (inactive)
17,CSc1ccccc1NC(=O)c1ccc2c(c1)CCN2S(C)(=O)=O,43.6% (active)
18,Cn1c(CCN2CCCCCC2)nc2cc(NC(=O)Nc3ccccc3)ccc21,59.7% (active)
19,Cc1ccnc(NC(=O)Cn2ccc([N+](=O)[O-])n2)c1,-1.7% (inactive)
20,COc1ccc(/C(N)=N/OC(=O)CCCc2ccccc2)cc1,44.3% (active)
21,Cc1ccc(C(=O)N/C(=C/C=C/c2ccccc2)C(=O)NCc2ccco2)cc1,13.9% (active)
22,O=Cc1ccc(Oc2cccc(C(F)(F)F)c2)nc1,15% (inactive)
23,CC(Oc1ccc(Br)cc1Br)C(=O)NC1CCCC1 (stereo not given),-1.67% (inactive)
